Results as given in PubChem BioAssay (Tox21).
Records with an inconclusive call do not appear. The source made the active and inactive calls. Unless noted, calls follow the shape of the full dose curve.

How the values were obtained:
[1] = Nuclear factor erythroid 2-related factor 2/antioxidant responsive element (Nrf2/ARE) small molecule agonists: qHTS cell viability counter screen in human keratinocytes (AID 1919968; active = well fitted curve in the direction sought with a large enough effect in the repeat runs; an effect the other way counts as inactive or inconclusive; also: nearly all actives have a fitted effect of over 55% in size; also: potency is read from the fitted curve at half-maximal effect)
Summary of the method: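 HaCaT ARE reporter line, 1,500 cells/well; 5 h settle, 37 C/5% CO2; cpd in DMSO pinned; 23 h exposure; CellTiter-Fluor, 1 h; fluorescence.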

[2] = Nuclear factor erythroid 2-related factor 2/antioxidant responsive element (Nrf2/ARE) small molecule agonists: luciferase reporter gene qHTS assay in human keratinocytes (AID 1919969); also: nearly all actives have a fitted effect of over 35% in size; also: potency is read from the fitted curve at half-maximal effect
[3] = biological target: Gonadotropin-releasing hormone receptor (Homo sapiens) (UniProt P30968); assay: Human gonadotropin-releasing hormone receptor (GnRHR) small molecule agonists, calcium flux assay in GnRHR-HEK293 cells (AID 1920063); also: nearly all actives have a fitted effect of over 35% in size; also: potency is read from the fitted curve at half-maximal effect
Summary of the method: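 GnRHR-HEK293, 1500 cells/well, 18 h 37 C/5% CO2; Ca dye 1 h 37 C; cpd pinned (DMSO), agonist mode; kinetic FL 480/540, 3 min, 1 s reads; 15 conc, n=3.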

[4] = biological target: KiSS-1 receptor (Homo sapiens) (UniProt Q969F8); assay: Human kisspeptin (KISS1R) small molecule agonists, calcium flux assay in KISS1R-HEK293 cells (AID 1920064; active = well fitted curve in the direction sought with a large enough effect in the repeat runs; an effect the other way counts as inactive or inconclusive; also: potency is read from the fitted curve at half-maximal effect)
Summary of the method: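 Stable human KISS1R HEK293 line; 18 h plating, 37 C/5% CO2; calcium dye 1 h 37 C; compound pin transfer; kinetic fluorescence Ex/Em 480/540, 3 min.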

[5] = G protein-coupled receptor (GPCR) small molecule agonists, calcium flux assay: HEK293 wild type cell line counter screen (AID 1920065); also: potency is read from the fitted curve at half-maximal effect
Summary of the method: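 Kinetic fluorescence at Ex/Em 480/540, recorded every second over 3 min, served as the read-out after compound addition. Each compound was tested at 15 concentrations in triplicate on cells pre-loaded with calcium dye for 1 h.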

[6] = p53 small molecule agonists, cell-based qHTS assay with human liver microsomes (AID 1963577)
Summary of the method: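 p53RE-bla cells, 4,000/well, compound added after 5 h, with human liver microsomes 0.5 mg/mL and NADPH 0.5 mg/mL final; 16 h at 37 C, then LiveBLAzer 2 h RT, fluorescence.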

[7] = p53 small molecule agonists, cell-based qHTS assay with rat liver microsomes (AID 1963578)
Summary of the method: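 p53RE-bla cells, 4,000/well, pre-incubated 5 h, then given compounds plus rat liver microsomes (0.5 mg/mL final) and NADPH (0.5 mg/mL final). Incubation 16 h at 37 C; beta-lactamase reporter read by LiveBLAzer fluorescence after 2 h at room temperature.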

[8] = p53 small molecule agonists, cell-based qHTS assay with human liver microsomes: qHTS cell viability counter screen (AID 1963579); also: nearly all actives have a fitted effect of over 45% in size; also: potency is read from the fitted curve at half-maximal effect
Summary of the method: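 p53RE-bla cells, 4,000/well, dosed 5 hours after plating, with human liver microsomes (0.5 mg/mL final) plus NADPH (0.5 mg/mL final), 16 hours at 37 C. Viability read as CellTiter-Glo luminescence after 30 min at room temperature.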

[9] = p53 small molecule agonists, cell-based qHTS assay with rat liver microsomes: qHTS cell viability counter screen (AID 1963580); also: nearly all actives have a fitted effect of over 45% in size; also: potency is read from the fitted curve at half-maximal effect
Summary of the method: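 p53RE-bla HCT-116 cells (4,000/well) rested 5 h at 37 C, then given Tox21 compounds in DMSO with rat liver microsomes (0.5 mg/mL final) plus NADPH (0.5 mg/mL final) for 16 h at 37 C. Viability read by CellTiter-Glo luminescence after 30 min at room temperature.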

[10] = p53 small molecule agonists, cell-based qHTS assay (AID 1963582; active = well fitted activation curve with a large enough effect in the signal ratio in the repeat runs, not every such curve was filed as active; the % refers to the signal ratio)
Summary of the method: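 Reporter line: p53RE-bla. Pre-incubation 5 h, 37 C, 5% CO2; compound (DMSO, pin tool) 16 h, 37 C; B/G FRET substrate 2 h RT; fluorescence intensity read.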

[11] = biological target: 5-hydroxytryptamine receptor 2A (Homo sapiens) (UniProt P28223); assay: 5-hydroxytryptamine receptor 2A (HTR2A) small molecule antagonists, cell-based qHTS assay (AID 1963586); also: nearly all actives have a fitted effect of over 45% in size
Summary of the method: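 Antagonist-mode intracellular calcium assay: DOI (4 nM) added after 5 min compound pre-incubation at room temperature to dye-loaded HTR2A-CHO cells. Fluorescence followed for 3 min, sampled every second.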

[12] = biological target: 5-hydroxytryptamine receptor 2A (Homo sapiens) (UniProt P28223); assay: 5-hydroxytryptamine receptor 2A (HTR2A) small molecule agonists, cell-based qHTS assay (AID 1963587); also: nearly all actives have a fitted effect of over 30% in size; also: potency is read from the fitted curve at half-maximal effect
Summary of the method: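 HTR2A-CHO cells, plated 18 h at 37 C/5% CO2, dye-loaded 1 h at 37 C; compounds in DMSO added by pin tool (agonist mode). Intracellular calcium flux read as kinetic fluorescence on FDSS over 2 min at 1 s intervals.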

[13] = biological target: Muscarinic acetylcholine receptor M1 (Homo sapiens) (UniProt P11229); assay: Cholinergic receptor muscarinic 1 (CHRM1) small molecule antagonists, cell-based qHTS assay (AID 1963588); also: nearly all actives have a fitted effect of over 40% in size
Summary of the method: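 CHRM1-CHO calcium-flux assay, antagonist mode. Cells were seeded 18 h, dye-loaded 1 h at 37 C and given compound for 5 min at RT, then acetylcholine was added at 50nM. FDSS fluorescence was read 3 min; 15 concentrations, three runs.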

[14] = biological target: Muscarinic acetylcholine receptor M1 (Homo sapiens) (UniProt P11229); assay: Cholinergic receptor muscarinic 1 (CHRM1) small molecule agonists, cell-based qHTS assay (AID 1963589); also: nearly all actives have a fitted effect of over 35% in size; also: potency is read from the fitted curve at half-maximal effect
Summary of the method: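 Human M1 in stable CHO line; 18 h plating, 1 h dye load 37 C; cpd added (agonist mode); Ca2+ fluorescence kinetic read, 1 s intervals; 15 conc, 3 runs.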

[15] = biological target: Beta-2 adrenergic receptor (Homo sapiens) (UniProt P07550); assay: Adrenergic beta2 receptor (ADRB2) small molecule antagonists, cell-based qHTS assay (AID 1963592); also: series mostly up to about 92 µM; nearly all actives have a fitted effect of over 50% in size
Summary of the method: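 Cells (CHO, stable ADRB2 overexpression) incubated 18-20hr at 37C; compounds added from DMSO; agonist mix (1nM isoproterenol, 100uM IBMX, 25uM Ro-20-1724) added; 0.5hr RT; d2-cAMP and anti-cAMP-cryptate added; 1hr RT; 665/615 nm read.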

[16] = biological target: D(2) dopamine receptor (Homo sapiens) (UniProt P14416); assay: Dopamine D2 receptor (DRD2) small molecule agonists, cell-based qHTS assay (AID 1963594); also: nearly all actives have a fitted effect of over 35% in size; also: potency is read from the fitted curve at half-maximal effect
Summary of the method: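 HEK293 cells stably expressing DRD2 were cultured 24 h at 37 C, then given Ro20-1724 (0.1 mM final) and compounds for 10 min at room temperature. NKH477 (200nM) was then added for 30 min. cAMP was read by HTRF.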

[17] = cAMP Responsive Elements (CRE) small molecule agonists, cell-based qHTS assay (AID 1963590)
Summary of the method: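 HEK 293T CRE-bla, 2,000 cells/well, 18 h preincubation 37 C/5% CO2; cpds (DMSO) pinned, 3 h; LiveBLAzer B/G FRET substrate, 2 h RT.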

[18] = cAMP Responsive Elements (CRE) small molecule antagonists, cell-based qHTS assay (AID 1963591; active = well fitted inhibition curve with a large enough effect in the signal ratio in the repeat runs, not every such curve was filed as active; the % refers to the signal ratio)
Summary of the method: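 Beta-lactamase reporter read by FRET substrate (LiveBLAzer B/G) after 2 h at room temperature. CRE-bla HEK293T cells had received compound plus 0.25 uM (final) NKH477 for 3 h at 37 °C.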

[19] = biological target: D(2) dopamine receptor (Homo sapiens) (UniProt P14416); assay: Dopamine D2 receptor (DRD2) small molecule antagonists, cell-based qHTS assay (AID 1963595; active = well fitted inhibition curve with a large enough effect in the signal ratio in the repeat runs, with a control signal flat; the % refers to the signal ratio; also: potency is read from the fitted curve at half-maximal effect)
Summary of the method: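 Cells were plated and grown for 24 h at 37 °C. Ro20-1724 (0.1 mM final) went in first, then compound for 10 min. NKH477 (200 nM) with quinpirole (12 nM) followed for 30 min at RT, then HTRF detection reagents for 1 h.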

[20] = p53 small molecule agonists, cell-based qHTS assay: qHTS cell viability counter screen (AID 1963581); also: nearly all actives have a fitted effect of over 45% in size; also: potency is read from the fitted curve at half-maximal effect
Summary of the method: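 HCT-116 p53RE-bla cells, 4,000/well, plated 5 h before compound pin transfer; 16 h at 37 C; bla substrate 2 h RT; then CellTiter-Glo, 30 min RT, luminescence.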
% is scaled to controls: 0 for no effect and ±100 for the full control effect.

5-hydroxytryptamine receptor 2A (Homo sapiens), sequence (P28223 whole entry, looked up): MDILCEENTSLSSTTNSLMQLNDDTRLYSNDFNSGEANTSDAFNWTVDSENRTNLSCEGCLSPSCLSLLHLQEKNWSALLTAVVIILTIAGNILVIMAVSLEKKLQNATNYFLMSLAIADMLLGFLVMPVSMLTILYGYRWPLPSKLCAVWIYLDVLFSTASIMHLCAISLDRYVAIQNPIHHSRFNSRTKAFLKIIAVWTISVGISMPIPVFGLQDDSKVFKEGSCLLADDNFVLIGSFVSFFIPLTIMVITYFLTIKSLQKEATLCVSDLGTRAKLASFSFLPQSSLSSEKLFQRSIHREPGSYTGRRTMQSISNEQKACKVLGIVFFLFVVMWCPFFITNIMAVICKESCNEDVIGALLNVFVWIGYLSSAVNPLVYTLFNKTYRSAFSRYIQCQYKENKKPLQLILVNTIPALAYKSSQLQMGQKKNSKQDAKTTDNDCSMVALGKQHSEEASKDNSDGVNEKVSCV
KiSS-1 receptor (Homo sapiens), sequence (Q969F8 whole entry, looked up): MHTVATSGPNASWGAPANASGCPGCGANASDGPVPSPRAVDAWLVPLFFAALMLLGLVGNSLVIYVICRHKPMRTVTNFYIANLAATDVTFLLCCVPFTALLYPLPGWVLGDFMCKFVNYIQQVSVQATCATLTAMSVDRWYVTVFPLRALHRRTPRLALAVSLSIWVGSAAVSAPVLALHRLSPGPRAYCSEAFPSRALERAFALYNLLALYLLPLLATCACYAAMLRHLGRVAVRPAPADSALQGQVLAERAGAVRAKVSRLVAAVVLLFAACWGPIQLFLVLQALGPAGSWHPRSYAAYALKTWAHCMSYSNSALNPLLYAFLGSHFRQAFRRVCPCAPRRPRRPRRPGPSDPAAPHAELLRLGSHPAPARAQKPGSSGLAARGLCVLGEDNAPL
Muscarinic acetylcholine receptor M1 (Homo sapiens), sequence (P11229 whole entry, looked up): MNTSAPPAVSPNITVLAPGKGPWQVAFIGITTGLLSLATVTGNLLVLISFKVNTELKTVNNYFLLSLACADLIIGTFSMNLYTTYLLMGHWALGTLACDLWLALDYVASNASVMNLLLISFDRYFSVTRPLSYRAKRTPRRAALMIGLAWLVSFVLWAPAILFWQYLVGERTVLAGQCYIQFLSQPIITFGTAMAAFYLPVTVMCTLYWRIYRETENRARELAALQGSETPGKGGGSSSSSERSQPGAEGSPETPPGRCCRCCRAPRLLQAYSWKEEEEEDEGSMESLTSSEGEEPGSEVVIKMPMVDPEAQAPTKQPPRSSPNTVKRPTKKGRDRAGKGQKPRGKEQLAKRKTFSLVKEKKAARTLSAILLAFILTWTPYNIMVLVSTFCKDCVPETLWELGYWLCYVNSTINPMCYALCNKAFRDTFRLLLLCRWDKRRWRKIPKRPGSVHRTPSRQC
Beta-2 adrenergic receptor (Homo sapiens), sequence (P07550 whole entry, looked up): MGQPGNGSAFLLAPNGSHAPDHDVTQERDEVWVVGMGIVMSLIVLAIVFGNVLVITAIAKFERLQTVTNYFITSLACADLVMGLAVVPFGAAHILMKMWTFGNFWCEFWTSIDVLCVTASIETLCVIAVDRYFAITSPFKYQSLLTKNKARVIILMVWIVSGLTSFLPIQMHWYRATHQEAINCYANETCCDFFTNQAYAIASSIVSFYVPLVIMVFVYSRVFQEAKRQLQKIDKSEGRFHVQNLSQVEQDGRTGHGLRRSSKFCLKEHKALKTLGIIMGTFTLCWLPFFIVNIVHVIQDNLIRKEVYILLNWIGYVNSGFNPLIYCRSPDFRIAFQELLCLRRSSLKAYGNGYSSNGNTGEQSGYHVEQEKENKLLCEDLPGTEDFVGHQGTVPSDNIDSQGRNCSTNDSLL
D(2) dopamine receptor (Homo sapiens), sequence (P14416 whole entry, looked up): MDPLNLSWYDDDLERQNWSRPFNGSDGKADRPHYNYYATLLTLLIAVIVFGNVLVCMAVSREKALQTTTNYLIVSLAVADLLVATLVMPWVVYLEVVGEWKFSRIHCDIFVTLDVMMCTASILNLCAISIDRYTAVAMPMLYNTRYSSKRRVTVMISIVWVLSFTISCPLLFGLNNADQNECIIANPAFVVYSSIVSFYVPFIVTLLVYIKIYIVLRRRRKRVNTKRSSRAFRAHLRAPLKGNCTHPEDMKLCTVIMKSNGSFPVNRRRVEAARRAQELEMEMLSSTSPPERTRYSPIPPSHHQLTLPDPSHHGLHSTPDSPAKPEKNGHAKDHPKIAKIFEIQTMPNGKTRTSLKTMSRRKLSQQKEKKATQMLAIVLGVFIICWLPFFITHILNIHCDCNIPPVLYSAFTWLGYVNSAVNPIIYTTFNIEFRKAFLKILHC
Gonadotropin-releasing hormone receptor (Homo sapiens), sequence (P30968 whole entry, looked up): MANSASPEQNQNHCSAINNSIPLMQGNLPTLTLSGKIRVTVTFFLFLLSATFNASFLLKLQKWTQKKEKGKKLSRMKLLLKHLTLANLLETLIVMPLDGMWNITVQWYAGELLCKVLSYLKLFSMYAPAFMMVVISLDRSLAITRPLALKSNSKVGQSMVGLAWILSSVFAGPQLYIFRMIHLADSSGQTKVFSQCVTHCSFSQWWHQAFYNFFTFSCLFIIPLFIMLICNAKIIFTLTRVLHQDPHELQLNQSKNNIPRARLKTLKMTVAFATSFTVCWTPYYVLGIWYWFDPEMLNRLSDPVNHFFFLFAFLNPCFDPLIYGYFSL

O=C1C(Cl)C(CCl)CN1c1cccc(C(F)(F)F)c1 (centres undefined)
inactive: Potency [1] | Potency [2] | Potency [3] | Potency [4] | Potency [5] | Potency [6] | Potency [7] | Potency [8] | Potency [9] | Potency [10] | Potency [11] | Potency [12] | Potency [13] | Potency [14] | Potency [15] | Potency [16]

CC(Cc1ccccc1)NCCCCl (centres undefined)
inactive: Potency [1] | Potency [2] | Potency [3] | Potency [4] | Potency [5] | Potency [6] | Potency [7] | Potency [8] | Potency [9] | Potency [10] | Potency [12] | Potency [13] | Potency [14] | Potency [17] | Potency [18] | Potency [16] | Potency [19]

CC1=C(C(=O)O)N2C(=O)[C@@H](N)[C@H]2SC1
inactive: activity change, negative = cytotoxicity [1] 0.0817% [at 19 µM] | activity, positive = activation [2] -0.189% [at 19 µM] | activity change [3] 0.673% [at 11.8 µM, active compounds read high] | activation [4] 0.11% [at 15.8 µM] | activation [5] -0.375% [at 11.8 µM] | activation [6] -0.214% [at 13.5 µM] | activation [7] -0.0529% [at 13.6 µM] | activity change, negative = cytotoxicity [8] 0.455% [at 13.5 µM] | activity change, negative = cytotoxicity [9] 4.3e-05% [at 13.5 µM] | activation [10] 0.428% [at 13.5 µM] | activity, negative = inhibition [11] 25.1% [at 12.7 µM] | activation [12] 1.93% [at 15.9 µM] | activity, negative = inhibition [13] -6.26% [at 12.6 µM] | activation [14] 0% [at 15.8 µM] | activation [17] -0.165% [at 19 µM] | activity change, negative = inhibition [18] -4.67% [at 18.9 µM] | activity change, negative = inhibition [15] 2.77% [at 19 µM] | activation [16] -15.4% [at 19 µM] | activity change, negative = inhibition [19] -2.19% [at 18.9 µM]

CC(C)[N+](=O)[O-]
inactive: Potency [1] | Potency [2] | Potency [3] | Potency [4] | Potency [5] | Potency [6] | Potency [7] | Potency [8] | Potency [9] | Potency [20] | Potency [12] | Potency [13] | Potency [14] | Potency [17] | Potency [18] | Potency [15] | Potency [16] | Potency [19]

CC(Cc1ccc(OCC(=O)O)cc1)NCC(O)c1csc(C(F)(F)F)n1 (centres undefined)
inactive: Potency [1] | Potency [2] | Potency [3] | Potency [4] | Potency [5] | Potency [6] | Potency [7] | Potency [8] | Potency [9] | Potency [10] | Potency [11] | Potency [12] | Potency [14] | Potency [17] | Potency [18] | Potency [19]

CN(CCCC(O)c1cccnc1)N=O (centres undefined)
inactive: Potency [1] | Potency [2] | Potency [3] | Potency [4] | Potency [5] | Potency [6] | Potency [7] | Potency [8] | Potency [9] | Potency [10] | Potency [11] | Potency [12] | Potency [13] | Potency [14] | Potency [17] | Potency [18] | Potency [15] | Potency [16] | Potency [19]

CC(=O)[O][Sn]([c]1ccccc1)([c]1ccccc1)[c]1ccccc1
active: Potency [1] 0.0486 µM | Potency [2] 0.0193 µM | Potency [3] 17.4 µM | Potency [4] 49 µM | Potency [5] 38.9 µM | Potency [8] 6.46 µM | Potency [9] 1.62 µM | Potency [20] 10.2 µM | Potency [12] 24.5 µM | Potency [14] 24.5 µM | Potency [16] 52.4 µM | Potency [19] 3.06 µM
inactive: Potency [6] | Potency [7]
